Out of some 220,000 compounds screened, about 8,200 (3.7%) were called active. The sample holds actives, similar compounds and a random draw of the others, so the mix is not that of the screen. Unmarked numbers belong to inactive results.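 How the source made its calls: active means compounds that reduced the stress-induced luciferase reporter signal by more than about 70% of percent inhibition (limit read from the data); inactive means the rest.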
Assay: blockers of ER-stress CHOP reporter expression – cell-based, unfolded protein response, luciferase reporter, primary screen (AID 2732);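 further: 0% = tunicamycin plus vehicle and 100% = wells without tunicamycin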
Settings: CHO-K1 CHOP-promoter luciferase, tunicamycin-induced, 15-18 h; at 10 µM; stronger effect = higher value

Structure (SMILES) | inhibition
O=C(Nc1cccnc1)c1cccc(S(=O)(=O)N2CCCC2)c1 | 1.13%
O=C1C=CC(=O)N1c1ccc(N2CCCCC2)cc1 | 94% (active)
O=C1C2C3C=CC(C3)C2C(=O)N1c1ccc(S(=O)(=O)Nc2nccs2)cc1 (configuration not stated) | 15.9%
Cn1cccc1/C=C1\SC(=O)N(CC(=O)Nc2ccc(F)cc2)C1=O | 72% (active)
CCCc1nc2ccccc2c(C(=O)OCC(=O)c2ccc3c(c2)NC(=O)CO3)c1CC | 102% (active)
COCCN(CCOC)S(=O)(=O)c1ccc(/C(O)=C(\C#N)c2nc3ccccc3[nH]2)cc1 | 1.37%
S=c1[nH]c2ccccc2c2ccccc12 | -2.18%
CC(C)(C)C(=O)Cn1c(NCCO)nc2ccccc21 | 9.85%
O=[N+]([O-])c1ccc(N=Cc2c(O)ccc3ccccc23)cc1 | 28.1%
COc1ccc(CN(Cc2ccc(OC)cc2)C(=O)c2cccs2)cc1 | -9.17%
O=C(NC(=S)Nc1ccc2oc(=O)ccc2c1)c1ccc(-c2cccc(Cl)c2Cl)o1 | 80.2% (active)
NC(=O)C1(N2CCCCC2)CCN(C(=S)Nc2ccc(Cl)cc2)CC1 | 8.9%
COc1cccc(C(=O)n2ccc(-c3cccs3)n2)c1 | 17.3%
Cc1nc(Nc2ccc3c(c2)OCCO3)c2nnn(Cc3ccccc3Cl)c2n1 | 69.6%
O=C(CSc1nnc(SCc2ccc(F)cc2)s1)Nc1ccc(C(=O)O)cc1 | -8.93%
C=CCn1c(-c2ccc(Cl)cc2)ccc(C#N)c1=O | 82.2% (active)

Structure (SMILES) | inhibition
CCCN(CCC)CC(O)COc1ccccc1C(=O)Nc1ccccc1 (configuration not stated) | 16.4%
O=C(Nc1ccc(Cl)cn1)Nc1cccs1 | 38.9%
CN(Cc1nc(-c2cnccn2)no1)Cc1n[nH]c2c1CCCCC2 | 0.16%
COCC(=O)Nc1nnc(COc2ccccc2)s1 | -20.1%
O=C(Nc1ccnc(-c2ccncc2)n1)c1cccs1 | 10.6%
Cc1ccc(-c2csc(NC(=O)c3cccs3)n2)cc1 | 78.4% (active)
CCCn1c(C)cc(/C=C(\C#N)C(=O)OCC(=O)Nc2cc(OC)c(OC)c(OC)c2)c1C | 9.36%
Cn1c(=N)n(CC(O)c2cccs2)c2ccccc21 (configuration not stated) | 14.4%
Cc1ccc(-c2noc(CN3CCN(Cc4ccccc4)CC3)n2)cc1 | 38.4%
CCn1c2ccccc2c2cc(CC(N)=O)ccc21 | 17.4%
c1ccc(Nc2nc(-c3ccncc3)cs2)nc1 | 56.5%
O=C(COc1cc(Cl)c(Cl)cc1Cl)NCCc1ccccn1 | -12.8%
Cc1ccc(-c2nn(C(C)(C)C)c3ncnc(N)c23)cc1 | 76.5% (active)
Cc1cc(NC(=O)/C=C/C(=O)N(CC(=O)NC2CCCC2)c2ccc(F)cc2)no1 | -11.4%
COC(=O)c1ccc(Oc2nc(NC(C)C)nc(SC)n2)cc1 | 20.5%
CC1CC(=O)Nc2ccccc2N1S(=O)(=O)c1cccs1 (configuration not stated) | 4.64%
